# eIF4H inh – inhibitors of RNA binding by human eIF4H; Q15056; eIF4H fluorescence polarization binding assay; 290,000 tested, 0.94% active; inhibition, % at 35 µM;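 also: calls also rest on retests at 20 µM and on dose response follow-up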
# PABP1 MLLE inh – blocks PAM2 peptide binding to the PABP1 MLLE domain; P11940; GST-MLLE / FITC-PAM2 fluorescence polarization; inhibition, % at 20 µM; 360,000 tested, 0.36% active; in the data active = inhibition above about 35%, passing the limit was not always enough
# Target sequence (P11940 whole entry, looked up, the tested form may be a part): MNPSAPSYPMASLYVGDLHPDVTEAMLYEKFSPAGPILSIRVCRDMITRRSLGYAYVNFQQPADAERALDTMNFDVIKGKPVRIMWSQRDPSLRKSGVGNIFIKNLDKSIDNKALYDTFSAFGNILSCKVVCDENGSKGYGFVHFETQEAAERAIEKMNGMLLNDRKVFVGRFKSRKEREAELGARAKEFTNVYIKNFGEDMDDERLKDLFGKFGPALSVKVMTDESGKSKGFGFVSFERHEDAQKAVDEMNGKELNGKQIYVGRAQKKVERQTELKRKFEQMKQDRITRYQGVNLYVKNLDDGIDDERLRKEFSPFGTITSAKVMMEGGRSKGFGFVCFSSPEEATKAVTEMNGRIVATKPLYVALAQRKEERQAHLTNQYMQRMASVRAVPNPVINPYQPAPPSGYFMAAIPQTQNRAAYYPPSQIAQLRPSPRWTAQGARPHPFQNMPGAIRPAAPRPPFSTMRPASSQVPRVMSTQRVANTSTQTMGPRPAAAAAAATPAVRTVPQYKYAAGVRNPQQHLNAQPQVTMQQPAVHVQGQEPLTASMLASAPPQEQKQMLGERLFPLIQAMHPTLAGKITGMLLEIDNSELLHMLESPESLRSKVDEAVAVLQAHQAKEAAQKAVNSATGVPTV
# eIF4E-4G inh – inhibitors of eIF4E and eIF4G interaction in translation initiation | P63073+Q04637 | TR-FRET eIF4E-eIF4GI(517-606) binding, 2 h | inhibition, % at 21.7 µM | 220,000 tested, 0.37% active | AID 782;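 active = inhibition above about 30%, limit read from the data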
# PABP polyA inh – PABP-poly(A) binding inhibition; P11940; PABP-poly(A) RNA binding, fluorescence polarization; inhibition, % at 35 µM; 290,000 tested, 1% active;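 also: calls also rest on retests at 20 µM and on dose response follow-up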
# PERK inhibitor – inhibitors of human PERK kinase. 220,000 tested, 0.17% active. CHO PERK-DD fusion, SEAP luminescence translation reporter. inhibition, % at 5.6 µM;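 active = inhibition above the mean inhibition of all tested compounds plus 3 SD, set separately per screening campaign, cut at about 2.9% in these data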;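 also: PERK kinase domain activated by AP20187 dimerizer at 100 nM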
# A number is an active result; n = inactive; u = inconclusive; x = no result shown; + = active, no number; [ ] = remark or other dose. Rows were chosen to be rich in hits. Some 1.6% of all compounds tested hit in one or more screens of this group. Unless noted, no rule for the calls is given here.
SMILES,eIF4H inh,PABP1 MLLE inh,eIF4E-4G inh,PABP polyA inh,PERK inhibitor
C[C@]12CCC3C(CC=C4C[C@@H](O)CC[C@@]43C)C1CCC2[C@]1(C)CCC(=O)O1 (stereo partly specified),n,n,n,n,n
COc1ccc2c(c1)Cc1sc(NC(C)=O)nc1-2,n,37,n,n,n
CCOc1ccc(S(=O)(=O)N/N=C(\C)C2CCCCC2)cc1,71.1,n,n,+,n
Cc1nc(C(C)N(C)Cc2nc(-c3ccc4c(c3)OCO4)no2)c(C)s1 (stereo unspecified),n,n,n,n,3.0
CC(=O)c1[nH]c(C)c(C(C)=O)c1C,n,n,n,n,n
CCc1ccc(NC(=S)Nc2ccc3[nH]c(=O)[nH]c3c2)cc1,1.7,n,n,72.5,3.0
C=CCSC1=N/C(=C\c2cc(OC)c3c(c2)OCO3)C(=O)S1,57.4,n,n,n,n
O=C(NC(Cc1ccccc1)C(=O)O)/C(=C\c1ccco1)NC(=O)c1ccc(Br)cc1 (stereo unspecified),n,n,n,n,n
O=C(NCc1ccco1)c1c2c(nc3ccccc13)CCC2,89,n,x,82,n
COC(=O)c1[nH]c2ccc(F)cc2c1NS(=O)(=O)c1ccc(OC)cc1,n,n,n,n,n
CCN1C(=O)CSC1=Nc1ccc(C(=O)O)cc1,n,n,x,n,x
Cc1cccc(C(=O)NC(=S)Nc2ccc3[nH]c(=O)[nH]c3c2)c1,n,n,n,n,n
Cc1ccc(NS(=O)(=O)c2ccc3[nH]c(=O)sc3c2)cc1,n,n,n,n,n
C/C(=N/NC(=O)CC1N=C(Cc2ccccc2)NNC1=O)c1cccnc1 (stereo unspecified),n,n,n,n,n
C=C(C)Cn1c(C2CC(=O)N(Cc3ccccc3)C2)nc2ccccc21 (stereo unspecified),n,n,x,n,x
O=C(O)c1ccc2c(c1)CCCN2,52.4,n,n,63.3,n
O=C1NC(=O)c2cc(Br)cc3cccc1c23,n,n,n,n,n
C(=C\c1ccco1)/C1=NN(c2ccccc2)C(c2ccco2)C1 (stereo unspecified),71,n,n,n,n
O=C(NC(Cc1ccccc1)C(=O)O)/C(=C\c1ccco1)NC(=O)c1ccccc1 (stereo unspecified),91,n,n,+,n
COc1cccc(NC(=O)CN(C)CC(=O)NCc2ccco2)c1,x,n,x,x,x
OCCC#Cc1c(-c2ccsc2)sc2ccccc12,n,n,x,n,x
CC(Cc1c[nH]c2ccccc12)C(=O)O (stereo unspecified),n,n,n,48.0,n
Cc1c(C(=O)C(=O)N2CCN(C)CC2)c2ccccc2n1C,n,n,n,n,n
CN(C)C(=O)c1ccc(NC(=O)COc2cccc(Oc3ccccc3)c2)cc1,n,n,x,57,x
CCN1C(=O)C2C(C1=O)N1C(c3ccccc3)C3C(=O)N(CC)C(=O)C3N1C2c1ccccc1 (stereo unspecified),n,n,n,n,n
SMILES,eIF4H inh,PABP1 MLLE inh,eIF4E-4G inh,PABP polyA inh,PERK inhibitor
NC1=NC(=O)/C(=C\c2ccc(O)c([N+](=O)[O-])c2)S1,n,n,n,n,n
CC(C)=CC(=O)N1CCC(Oc2cccc(C(=O)NCc3ccccn3)c2)CC1,x,n,x,x,x
CCN(CC)C(=O)CSC(=Nc1ccccc1F)NC#N,45.5,n,n,55.8,n
CC(C(=O)NC1CCCCC1)N1C(=O)C2C3C=CC(C3)C2C1=O (stereo unspecified),n,n,x,n,x
O=c1c(/C=N/OCc2ccc(Cl)cc2Cl)c[nH]n1-c1cccc(Cl)n1,25,n,n,n,n
CCOC(=O)N1CCN(c2cc(NCCC(=O)O)c3c4c(onc24)-c2ccccc2C3=O)CC1,85.7,n,n,73.1,n
COCCn1nnnc1CN(Cc1cc2cc(OC)c(OC)cc2[nH]c1=O)C1CCCC1,51,n,n,85,n
N#Cc1ccccc1CN1C(=O)S/C(=C/c2cccn2-c2ccc(C(=O)O)cc2)C1=O,n,n,n,n,n
CCCCCCn1c(CN2CCN(CCO)CC2)nc2c1c(=O)n(C)c(=O)n2C,n,n,n,+,n
OC(CN1CCN(Cc2ccccc2)CC1)Cn1c2ccccc2c2ccccc21 (stereo unspecified),n,n,n,n,n
CN1CCc2cccc3c2[C@@H]1Cc1ccc(O)c(O)c1-3,n,46,n,n,n
COc1ccc(NC(=O)N2CCCC(C(=O)Nc3cccc(C)c3C)C2)cc1 (stereo unspecified),n,n,x,n,x
COc1ccc(CNC(=O)C2CSCCS2)cc1 (stereo unspecified),n,n,n,n,n
CCCCCCn1c(CN2CCC(C)CC2)nc2c1c(=O)n(C)c(=O)n2C,n,n,n,n,n
COc1ccc(CCNC(=O)CS(=O)(=O)c2cn(CC(=O)N3CCCC3)c3ccccc23)cc1OC,n,n,n,n,n
